High-throughput results (PubChem)
ELG1 repair inh = qHTS screen for small molecules that inhibit ELG1-dependent DNA repair in human embryonic kidney (HEK293T) cells expressing luciferase-tagged ELG1; HEK293T ELG1-luciferase reporter, luminescence, 16 h; DNA damage induced by 5-fluorouridine; Potency, µM (doses to about 46.1 µM), without a hit: at the highest dose activity change, negative = inhibition, actives largely listed as inhibitors; actives 2.3% (n = 330,000); AID 504467, 2011; also: nearly all actives have a fitted effect of over 55% in size
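DMSO vehicle served as the neutral condition. Each well held 2,000 cells given 5-fluorouridine plus compound; after 16 hr at 37 °C/5% CO2, ONE-Glo was added and luciferase measured 30 min later.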
RORg inh = qHTS for inhibitors of ROR gamma transcriptional activity; AID 2551, 2010; Potency, µM (series often up to 53.6 µM), for the others: at the highest dose activity change, negative = inhibition, usual class: inhibitors; actives 5.4% (n = 310,000); Drosophila S2 Gal4-RORgamma UAS-luciferase reporter, 20 h; also: nearly all actives have a fitted effect of over 60% in size
Target sequence (P51450 whole entry, looked up, the tested form may be a part): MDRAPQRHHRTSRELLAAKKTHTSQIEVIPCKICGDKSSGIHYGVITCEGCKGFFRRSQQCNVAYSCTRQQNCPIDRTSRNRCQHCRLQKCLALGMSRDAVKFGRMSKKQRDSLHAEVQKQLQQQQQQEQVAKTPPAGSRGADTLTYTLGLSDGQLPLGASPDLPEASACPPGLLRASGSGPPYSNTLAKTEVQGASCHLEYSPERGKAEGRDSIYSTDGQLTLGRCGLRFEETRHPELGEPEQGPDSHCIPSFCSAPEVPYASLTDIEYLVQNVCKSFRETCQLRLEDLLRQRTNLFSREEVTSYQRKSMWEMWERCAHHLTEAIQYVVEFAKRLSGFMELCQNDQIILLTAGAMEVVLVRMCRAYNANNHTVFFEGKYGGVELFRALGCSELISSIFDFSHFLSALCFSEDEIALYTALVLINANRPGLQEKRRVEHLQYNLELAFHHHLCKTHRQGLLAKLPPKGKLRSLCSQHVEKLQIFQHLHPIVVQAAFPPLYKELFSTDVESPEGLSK
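Stably transfected Drosophila Schneider cells are the test system, with ROR gamma fused to Gal4 and luciferase under UAS control; luminescence is read after 20 hr of 700 uM copper sulfate induction at ambient temperature.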
VP16 counter = VP16 counterscreen qHTS for inhibitors of ROR gamma transcriptional activity; Potency, µM (doses to about 53.6 µM), for inactives: at the top dose activity, negative = inhibition, hits mostly inhibitors; actives 3.5% (n = 310,000); Drosophila S2 Gal4-VP16 UAS-luciferase, luminescence, 20 h;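 also: Gal4-VP16 expression switched on by copper sulfate through the metallothionein promoter; nearly all actives have a fitted effect of over 50% in size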
12-LOX inh = Primary qHTS assay for inhibitors of human arachidonate 12S-lipoxygenase (ALOX12): Round 2 | Polyunsaturated fatty acid lipoxygenase ALOX12 (Homo sapiens), P18054 | purified 12hLO, xylenol orange hydroperoxide absorbance | Potency, µM (highest dose often 108 µM), without a hit: at the top dose activity change, negative = inhibition, usual class: inhibitors | actives 1.1% (n = 580,000) | AID 1671190, 2021
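Hydroperoxide product was detected by ferrous iron/xylenol orange as the 573 to 405 nm absorbance ratio. Arachidonic acid at 40 uM (final) was turned over for 30 min at room temperature by 150 nM human 12hLO, pH 7.0 Hepes buffer, after 15 min compound preincubation.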
DT40 TDP1 CPT = qHTS for Inhibitors of human tyrosyl-DNA phosphodiesterase 1 (TDP1): qHTS in cells in presence of CPT. actives 12% (n = 420,000). AID 686979, 2013. Potency, µM (highest dose often 46.2 µM), inactives show at the top dose activity change, negative = growth inhibition, actives largely listed as inhibitors. chicken DT40 Tdp1-/-;hTDP1 cells + 20 nM CPT, ATP luminescence, 48 h; also: nearly all actives have a fitted effect of over 55% in size
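Chicken DT40 Tdp1-/- cells complemented with human TDP1, 400 cells/well, exposed to compounds plus 20 nM camptothecin for at least 48 h at 37 C; viability read as ATP content by CellTiter-Glo luminescence.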
TDP1 cell noCPT = qHTS for Inhibitors of human tyrosyl-DNA phosphodiesterase 1 (TDP1): qHTS in cells in absence of CPT; DT40 Tdp1-/- hTDP1 cells, no CPT, ATP luminescence, 48 h; Potency, µM (titrated, usually from 46.2 µM), without a hit: at the highest dose activity change, negative = growth inhibition, actives largely listed as inhibitors; actives 15% (n = 420,000); AID 686978, 2013; also: nearly all actives have a fitted effect of over 55% in size
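Growth of hTDP1-complemented DT40 Tdp1-knockout cells is measured by ATP luminescence after at least 48 hr compound exposure at 37 °C, with DMSO substituting for the 20 nM CPT used in the parallel screen.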
* hit, by the source's call; ? = inconclusive; · = not tested or not shown; ! = not confirmed by another sample; [ ] = dose if it differs, or a comment. A selection: hits, their analogues and other compounds. The true share with any hit is near 15%. Calls follow the shape of the dose curve; as a rule, active = well fitted curve in the direction sought with a large enough effect; inconclusive = small, poorly fitted or top-dose-only effect, or another doubt; inactive = no such curve, though single readings can be large; an effect the other way counts as inactive or inconclusive. % is scaled to controls: 0 for no effect and ±100 for the full control effect; potency is read from the fitted curve at half-maximal effect.

SMILES | ELG1 repair inh | RORg inh | VP16 counter | 12-LOX inh | DT40 TDP1 CPT | TDP1 cell noCPT
CCN(Cc1ccccc1)C(=O)c1oc2ccc(S(=O)(=O)N3CCOCC3)cc2c1C | ? | 34.9% | -2.1% | 3.0% | ? | -26.2%
CCOC(=O)c1ccccc1Nc1cc(C)nc2nc(-c3ccco3)nn12 | · | · | · | -24.0% | ? | 16.4µM*
COc1cc(NC(=O)Nc2nc(C(N)Cc3ccc(C(F)(F)F)cc3)cs2)cc(OC)c1OC (configuration not stated) | · | · | · | ? | 11.6µM* | 11.6µM*
CCc1nnc(NC(=O)CSc2nc3ccccc3o2)s1 | 14.4% | -25.1% | ? | 2.9% | -1.9% | -11.2%
Clc1ccc2c(N3CCN(CCCN4CCN(c5ccnc6cc(Cl)ccc56)CC4)CC3)ccnc2c1 | · | · | · | 0.6%[22.9 µM] | · | ·
COC(=O)/C=C/c1ccc(-n2ccnc2)cc1 | 16.1% | 16.3% | 0.5% | -2.0% | 14.4% | 0.2%
CCOC(=O)c1c(C)nn(-c2ccc(NC(=O)c3cccs3)cc2)c1C | ? | 2.3% | -10.8% | -1.3% | 23.1µM* | 16.4µM*
CC(C)C(=O)N1CCN(c2nc3c(s2)CC(C(=O)Nc2ccc(Cl)cc2)CC3)CC1 (configuration not stated) | · | · | · | 31.6µM* | · | ·
CC(=O)c1nn(-c2ccc(Cl)cc2)cc1C(=O)c1ccc(C)cc1 | · | · | · | 112.0% | -29.3% | ?
Cc1cccc(CN2C[C@@H](C(=O)O)C[C@H](C(=O)N3CCN(C)CC3)C2)n1 | · | · | · | 117.0% | · | ·
N/C(=N\OC(=O)c1cccc([N+](=O)[O-])c1)c1ccccn1 | ? | ? | -12.2% | -9.1% | ? | -20.7%
CN1CCN(CCCN2c3ccccc3Sc3ccc(Cl)cc32)CC1 | 3.3% | 2.82µM*! | ? | ? | 4.61µM*! | 20.6µM*
O=C1c2ccccc2C(=O)N1CCCCN(C(=O)c1cccc([N+](=O)[O-])c1)c1ccc(Cl)cc1 | ? | 16.6% | -3.8% | -14.2% | 20.6µM* | 16.4µM*
O=C(CN(CCc1ccccc1)S(=O)(=O)c1ccc(Cl)cc1)N/N=C/c1ccc2c(c1)OCO2 | -9.4% | -33.1% | -26.5% | -6.3% | -15.9% | -11.6%
O=C(CC(c1ccc(OCc2ccccc2)cc1)S(=O)(=O)c1ccccc1)c1ccc(F)cc1 (configuration not stated) | · | · | · | 15.9% | · | ·
CC(=O)N1CCc2cc(S(=O)(=O)Nc3cccc(C(F)(F)F)c3)ccc21 | ? | ? | 5.01µM* | 0.3% | 18.4µM* | 20.6µM*
CCc1nc(NCCCN2CCOCC2)c2oc3ccccc3c2n1 | ? | -2.1% | 4.8% | ? | ? | ?
COc1cccc(-n2nnnc2SCC(=O)Nc2ccc3c(c2)OCCO3)c1 | -1.0% | ? | -22.0% | -8.1% | -23.9% | -28.7%
O=C(CCS(=O)(=O)c1nc(-c2cccs2)cc(C(F)(F)F)n1)Nc1ccc(Br)cc1 | · | · | · | 0.9% | 5.17µM* | 3.66µM*
NS(=O)(=O)c1ccc(CCNC(=O)c2ccc([N+](=O)[O-])s2)cc1 | 13µM* | 12.2% | -29.4% | -14.9% | 16.4µM* | ?
CNC(=S)N/N=C/c1cc(C)ccc1C | 22.5% | 2.24µM* | 5.01µM* | ? | ? | ?
O=C(CCS(=O)(=O)c1nc(-c2cccs2)cc(C(F)(F)F)n1)Nc1cc(Br)ccc1O | · | · | · | 2.6% | 0.651µM* | 1.16µM*
COc1ccc(-c2nc(CSCC(=O)NCc3cccnc3)c(C)o2)cc1 | · | · | · | 41.6% | · | ·
CC1=C[C@@H](CNC(=O)NCc2ccccc2)[C@H](C(C)C)C[C@H]1CC(=O)NCc1cccnc1 | · | · | · | -10.9% | · | ·
CC(C)n1c(N2CCN(C(=O)c3cccs3)CC2)nc2ccccc21 | -9.2% | -8.8% | -1.2% | -16.2% | ? | 23.1µM*
SMILES | ELG1 repair inh | RORg inh | VP16 counter | 12-LOX inh | DT40 TDP1 CPT | TDP1 cell noCPT
Cc1ccc(C=NNc2ccc([N+](=O)[O-])cn2)cc1 | · | · | · | -4.7% | ? | -28.3%
Cc1cccc(N2CCN(C(=O)CCC(=O)N3CC(C)Oc4ccccc43)CC2)c1C (configuration not stated) | ? | ? | -0.5% | 6.4% | 16.4µM* | 13µM*
c1ccc(-c2nnc3sc(-c4ccncc4)nn23)cc1 | 2.5% | -14.1% | 5.7% | -16.4% | -19.0% | -21.3%
CCOCCOC(=O)COc1ccc2c(=O)c(-c3ccc(Cl)cc3)c(C(F)(F)F)oc2c1 | · | · | · | 11.6% | · | ·
CC(C)(C)c1ccccc1NC(=O)COc1ncnc2ccccc12 | · | · | · | -55.8% | · | ·
CN(C(=O)c1ccc(S(=O)(=O)c2cccc(Cl)c2)c([N+](=O)[O-])c1)C1CCCCC1 | ? | 6.5% | ? | -19.2% | 3.66µM* | 5.17µM*
COc1ccc(/C=C/C(=O)Nc2ccc(C)c(S(=O)(=O)N3CCOCC3)c2)cc1 | 20.6µM* | · | · | -8.2% | ? | 18.4µM*
O=C(Nc1ccc(F)cc1)c1ccc(CN2CC(=O)N3CCCCC3C2=O)cc1 (configuration not stated) | · | · | · | -29.2% | -3.0% | -23.5%
COc1ccc(-c2cc(C(F)(F)F)c(C#N)c(SCC(=O)Nc3nc(C)co3)n2)cc1 | -10.1% | -3.1% | 0.1% | -21.6% | ? | ?
Cc1ccc(C)c(CN2CCC(CNC(=O)Nc3ccc(Br)cc3F)CC2)c1 | -12.1% | -2.3% | -12.3% | -50.6% | 10.3µM* | ?
Cc1c(Cl)cccc1NC(=O)C(=O)NNC(=O)c1ccccc1F | 3.3% | 14.1µM* | ? | 16.9% | ? | ?
CC(=O)Nc1ccc(S(=O)(=O)Nc2nc3ccccc3nc2Nc2cccc3ccccc23)cc1 | · | · | · | -6.7% | · | ·
COc1ccccc1P(=O)(c1ccccc1)c1ccccc1 | ? | -40.6% | 9.5% | -24.4% | -20.5% | -7.4%
